# Among all 150,000 compounds or so, about 540 (0.36%) showed an effect of 50% or more. The entries come from a sample that favours strong results as a whole.
# Test system: Plasmodium falciparum
# Assay: Primary screen in NF54 nanoGlo assay, in single point, at 2uM, 72h; a lower Z score goes with more inhibition
# Format: functional, Erythrocyte
# Conditions: timepoint 72 hour
Compound,% Inhibition,Z score
CN1CCC(N(Cc2ccccc2)C(=O)c2cc3cnccc3[nH]2)CC1,52%,-7.83
O=C(NC1CNCCC1O)c1cc2c(Cl)cccc2[nH]1 (stereo not given),-3%,0.71
O=C(NCC1CC1)c1cc2c(OCc3ccc(Cl)cc3)cccc2[nH]1,51%,-9
Cc1cc(N2CCC(N(C)Cc3nc4ccc(F)cc4[nH]3)CC2)ncn1,-13%,2.24
CCOc1ccc2nc(CN(CC)CC3CCN(C4CCN(C)CC4)CC3)ccc2c1,80%,-13.89
c1ccc(CCC23CN(Cc4ccccn4)CC2CN(Cc2ccns2)C3)cc1 (stereo not given),86%,-17.09
Cn1cc(CC(=O)N2CC3CN(Cc4ccns4)CC3(CO)C2)c2ccccc21 (stereo not given),-3%,0.46
C[C@@H](c1cc2ccccc2o1)N(C)CCC(=O)N1CCN(c2ccc(F)cc2)CC1,-2%,0.48
O=C1CN(C(=O)c2ccnc3ccccc23)CCN1Cc1ccccc1F,68%,-13.41
O=C(c1ccnc2ccccc12)N1CCN(C2CCOCC2)CC1,-6%,0.98
CN(CC(=O)N[C@H]1CCCN(c2cnccn2)C1)C1CCNCC1,-7%,1.05
Cc1noc(-c2ccnc(NC[C@@H](c3ccccn3)N3CCOCC3)c2)n1,95%,-18.79
Cc1noc(-c2ccnc(NC[C@H]3CCN(CC(F)(F)F)C3)c2)n1,2%,-0.25
Cc1noc(-c2ccnc(NCCc3coc(-c4ccccc4)n3)c2)n1,0%,-0.05
CC(C)N1CCN(c2cccc(Nc3ncccn3)c2)CC1,5%,-1.03
c1cc(Nc2ccnc(C3CC3)n2)cc(N2CCCCCC2)c1,-1%,0.19
Cc1cccc(Nc2ccnc(Nc3ccc(N4CCN(C)CC4)cc3)n2)c1,89%,-13.46
Cc1cnccc1NCCNc1ncc(F)c(N2CCCC2)n1,25%,-3.87
Cc1cnccc1NCCNCc1cccc(OCCCCN2CCOCC2)c1,95%,-20.36
CCN(CCN1CCCCCC1)C(=O)NCCNc1ccncc1C,-11%,2.32
Cc1cnccc1NCCNCc1cnc(N2CCCCC2)nc1,57%,-12.25
CN(CCCNc1nccc2ncncc12)CC(F)(F)F,-2%,0.32
Cc1ccccc1-c1cccc(N2CCC(NCC3CCNCC3)CC2)c1,98%,-19.56
Cc1cccc(-c2cccc(N3CCC(NC[C@H]4CCC(=O)N4)CC3)c2)c1,1%,-0.25
Cc1cccc(-c2cccc(N3CCC(NCc4cc(C)[nH]n4)CC3)c2)c1,-7%,1.27
NC(=O)C1CCN(CCCNc2ncnc3ccccc23)CC1,14%,-2.8
CCc1ccc2ncnc(NCCCN3CCN(CCO)CC3)c2c1,65%,-12.99
Cc1cccc2c(NCCCCN3CCN(CCO)CC3)ncnc12,-12%,1.79

Compound,% Inhibition,Z score
Cc1cc(O)c2cccc(-c3cccc(C(=O)NCCCN4CCCC4)c3)c2n1,-1%,0.22
Cc1ccc(-c2cccc3c(C(=O)NCCCN4CCC(N5CCCCC5)CC4)cc(C)nc23)cc1,98%,-16.9
Cc1cnccc1NCCNC1CCN(C(=O)[C@@H]2CCCO2)CC1,-9%,1.97
Cn1cncc1[C@@H]1CNC[C@H]1CNC(=O)c1ccccc1NC1CCCCC1,75%,-14.83
COC(CN(Cc1nc(N)nc(Nc2ccc(C)cc2)n1)Cc1nc(N)nc(Nc2ccc(C)cc2)n1)OC,85%,-18.33
CCOc1cc(C(=O)NC2CCN(CC3CCCC3)CC2)cc(-c2ccccc2)c1OC,71%,-12.46
CN(C)CCn1ncc(C(=O)NC2CCN(CC3CCCC3)CC2)c1-c1ccccc1,0%,0.06
Cc1ccc2nc(NC[C@H]3CCN(C4CC4)C3)cc(C)c2c1,55%,-8.34
CCc1ccc2nc(NC[C@H]3CCCN3C)cc(C)c2c1,-2%,0.32
Cc1ccc2cc(CNC[C@H]3CCN(C4CC4)C3)ccc2n1,0%,0.09
COc1ccnc(NCCCc2nc(-c3ccncc3)cs2)n1,69%,-13.68
Nc1nnc(CCCNc2nccc(-c3ccncc3)n2)s1,-9%,1.91
Clc1cc(Nc2c3ccccc3nc3ccccc23)ccc1Oc1ccc2ccccc2c1Cl,-10%,1.68
c1ccc2c(Nc3ccc4[nH]cnc4c3)c3ccccc3nc2c1,98%,-19.44
Oc1ccc(OC(F)(F)F)cc1-c1ccc2nccn2n1,86%,-17.13
CC(C)Nc1cc(-c2cc(OC(F)(F)F)ccc2O)ncn1,1%,-0.31
c1ccc(CNc2ccc(-c3noc(C45CCCN(CCC4)C5)n3)cn2)cc1,81%,-17.51
c1cc(-c2noc(C34CCCN(CCC3)C4)n2)cc(-n2ccnc2)c1,9%,-1.87
c1ccc(-c2nc3c(c(NCCNc4ncccn4)n2)CCC3)nc1,41%,-7.15
Cc1cc(F)ccc1CNc1ccc(N2CCN(C)CC2)nc1,3%,-0.45
OC1(Cn2ccnc2)CCN(Cc2ccnc3ccccc23)CC1,-5%,0.98
Cc1c(CN2CCC(O)(Cn3ccnc3)CC2)[nH]c2c(Cl)cccc12,95%,-16.38
CCn1cc(-c2cccc(C(=O)N[C@@H](C)CN3CCc4ccccc4C3)c2)cn1,53%,-10.47
CNC(=O)c1ccc(C(=O)Nc2nc(C3(C)CC3)ns2)cn1,23%,-4.92
Cc1cc(C)c(C)c(S(=O)(=O)NC2COCC2Cc2ccncc2)c1C (stereo not given),0%,-0.02
CCCC(=O)NC1COCC1Cc1ccncc1 (stereo not given),82%,-16.24
COCCC(=O)NC1COCC1Cc1ccnc2ccccc12 (stereo not given),1%,-0.24
